Screens deposited in PubChem by Broad Institute.
Shown is part of a subset that was picked to be rich in hits.
IDE exosite inh = exo-site inhibitors of human insulin-degrading enzyme; hit rate 6.3% among 17,000; P14735; z-score at 20 µM; purified IDE, FL-6b probe fluorescence polarization; hits give low values;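 active means z-score of -3 or lower, meaning strong loss of probe binding signal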;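 further: His-tagged human IDE residues 42-1019 made in E. coli with 30 nM FL-6b probe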
The depositor's hits bear a star; ! = a repeat was not active.

CN(C)CC(=O)N1CCCCN2[C@H](C1)[C@H](c1ccc(/C=C/c3ccccc3)cc1)[C@@H]2CO was read as IDE exosite inh -7.3*.
`C[C@H]1CC(=O)N[C@H](c2ccccc2)C/C=C\C[C@H](c2ccc3c(c2)OCO3)NC1=O` gave IDE exosite inh 0.55.
For CCS(=O)(=O)N1CC(=O)N2[C@@H](CO)[C@H](c3ccc(C#CC4CC4)cc3)[C@@H]2C1 the results were IDE exosite inh 4.4.
Screening O=S(=O)(Cc1ccccc1)N1CCCCN2[C@H](C1)[C@H](c1ccc(-c3ccccc3)cc1)[C@@H]2CO returned IDE exosite inh 2.8.
`OC[C@H]1[C@@H](c2ccc(C#CC3CCCC3)cc2)[C@@H]2CN(CCC(F)(F)F)CCCCN12` gave IDE exosite inh 3.8.
Screening COc1ccc2c3c([nH]c2c1)[C@H](CO)N(Cc1cccc(F)c1)CC31CCN(C(C)=O)CC1 returned IDE exosite inh -6.6*.
O=C(c1ccccn1)N1CC(=O)N2[C@H](C1)[C@H](c1ccc(C#CC3CCCC3)cc1)[C@@H]2CO was read as IDE exosite inh 2.9.
O=C(C1CCC1)N1CC(=O)N2[C@H](CO)[C@H](c3ccc(C#Cc4cccc(F)c4)cc3)[C@@H]2C1 was read as IDE exosite inh -2.8.
`COc1cccc(C#Cc2ccc([C@@H]3[C@H]4CN(C(C)=O)CC(=O)N4[C@H]3CO)cc2)c1` gave IDE exosite inh -3.9*.
Screening COc1ccc(C#Cc2ccc([C@@H]3[C@H]4CN(C(C)=O)CC(=O)N4[C@H]3CO)cc2)cc1 returned IDE exosite inh 2.8.
`N#C[C@@H]1[C@@H](c2ccccc2-c2cccc(F)c2)[C@H](CO)N1C(=O)C1CCC1` gave IDE exosite inh 2.6.
Screening CC(C)(O)C#Cc1ccc([C@@H]2[C@@H](CO)N3CCCCN(C(=O)c4cccnc4)C[C@@H]23)cc1 returned IDE exosite inh 3.4.
`COc1ccc(NC(=O)N2[C@@H]3CNC[C@H]2C3c2ccc(-c3ccccc3C)cc2)cc1` (stereo partly drawn) gave IDE exosite inh -4.6*.
`CN1CCCCN2[C@H](CO)[C@@H](c3ccc(-c4ccccc4)cc3)[C@@H]2C1` gave IDE exosite inh 0.92.
For COc1cccc(-c2ccc([C@@H]3[C@@H](CO)N4CCCCN(S(=O)(=O)c5cn(C)cn5)C[C@H]34)cc2)c1 the results were IDE exosite inh 1.4.
Screening COc1cccc(-c2ccc([C@@H]3[C@H](CO)N4CCCCN(S(=O)(=O)c5cn(C)cn5)C[C@@H]34)cc2)c1 returned IDE exosite inh -11*.
`Cc1cccc(-c2ccc([C@H]3[C@@H](CO)N4CCCCN(S(=O)(=O)c5cccc(C)c5)C[C@@H]34)cc2)c1` gave IDE exosite inh -1.1.
For O=C(Cc1ccccn1)N1CC(=O)N2[C@@H](CO)[C@H](c3ccc(-c4ccc(F)cc4)cc3)[C@@H]2C1 the results were IDE exosite inh 1.4.
`COc1ccc(-c2ccc(C3[C@H]4CNC[C@@H]3N4Cc3cncnc3)cc2)cc1` (stereo partly drawn) gave IDE exosite inh 1.1.
For Cc1ccc(-c2ccc([C@@H]3[C@@H](CO)N4C(=O)CN(C(=O)Nc5ccc(F)cc5)C[C@H]34)cc2)cc1 the results were IDE exosite inh 1.4.
For O=C(c1cccnc1)N1CC(=O)N2[C@H](CO)[C@@H](c3ccc(C#CCC4CCCC4)cc3)[C@H]2C1 the results were IDE exosite inh 3.7.
Screening CCCNC(=O)N1[C@H](CNC(=O)c2ccc(F)cc2)[C@H](c2ccccc2)[C@@H]1CO returned IDE exosite inh 2.3.
`COCC(=O)N1CC(=O)N2[C@H](C1)[C@H](c1ccc(C#CC3CC3)cc1)[C@@H]2CO` gave IDE exosite inh 1.
Screening CCc1csc(N2[C@@H](C#N)[C@@H](c3ccccc3C3=CCCC3)[C@@H]2CO)n1 returned IDE exosite inh 1.4.
Screening OC[C@H]1[C@@H](c2ccc(-c3ccc(F)cc3)cc2)[C@H]2CN(Cc3ccncc3)CCCCN21 returned IDE exosite inh 4.
Cn1cnc(S(=O)(=O)N2CCCCN3[C@H](CO)[C@@H](c4ccc(-c5cccc(F)c5)cc4)[C@H]3C2)c1 was read as IDE exosite inh 0.035.
For N#C[C@H]1[C@@H](c2ccccc2-c2ccccc2)[C@H](CO)N1C(=O)Cc1ccccc1 the results were IDE exosite inh 0.032.
Screening O=C(Nc1ccc2c(c1)OCO2)N1C[C@@H]2N[C@H](C1)C2c1ccc(-c2ccccc2)cc1 (stereo partly drawn) returned IDE exosite inh -0.18.
`Cc1ccc(-c2ccc([C@@H]3[C@H](CO)N4C(=O)CN(C(=O)c5ccccc5)C[C@@H]34)cc2)cc1` gave IDE exosite inh 1.6.
For CN(C)CC(=O)N1CCCCN2[C@H](C1)[C@@H](c1ccc(/C=C/c3ccccc3)cc1)[C@@H]2CO the results were IDE exosite inh -5.9*.
For COc1ccc(C#Cc2ccc([C@H]3[C@H]4CN(C(=O)c5ccncc5)CCCCN4[C@H]3CO)cc2)cc1 the results were IDE exosite inh 3.
O=C(C1CCOCC1)N1[C@H](CO)[C@@H](c2ccccc2)C12CN(CCC(F)(F)F)C2 was read as IDE exosite inh 1.2.
C/C=C/c1ccc([C@@H]2[C@H](CO)N(Cc3cncnc3)C23CN(C(=O)COC)C3)cc1 was read as IDE exosite inh 1.6.
Screening CN(C)C(=O)c1ccc(-c2ccc([C@H]3[C@@H](C#N)N(C(=O)C4CCC4)[C@@H]3CO)cc2)cc1 returned IDE exosite inh 2.6.
Screening CC(=O)N1CC(=O)N2[C@H](CO)[C@H](c3ccc(C#Cc4cccnc4)cc3)[C@H]2C1 returned IDE exosite inh 0.82.
For CCC(=O)N1CC(=O)N2[C@H](C1)[C@@H](c1ccc(C#Cc3cccc(OC)c3)cc1)[C@@H]2CO the results were IDE exosite inh -6.5*.
CN(C[C@H]1[C@@H](c2ccc(C3=CCCC3)cc2)[C@@H](CO)N1CCC(F)(F)F)S(C)(=O)=O was read as IDE exosite inh -0.77.
`C/C=C/c1ccc(C2[C@@H]3CN(S(=O)(=O)c4cccc(OC)c4)C[C@H]2N3)cc1` (stereo partly drawn) gave IDE exosite inh 0.72.
`COc1ccccc1-c1ccc([C@H]2[C@@H](C#N)N(C(=O)C3CCC3)[C@H]2CO)cc1` gave IDE exosite inh -5*.
COc1ccc(C#Cc2ccc([C@@H]3[C@@H](CO)N4CCCCN(C)C[C@H]34)cc2)cc1 was read as IDE exosite inh 0.27.
Screening C[C@@H]1CN([C@H](C)CO)C(=O)c2cc(N(C)C)ccc2O[C@@H]1CN(C)Cc1ccc(Oc2ccccc2)cc1 returned IDE exosite inh -2.3.
Screening CO[C@H]1CN(C)C(=O)c2ccc(NC(=O)c3nc4ccccc4s3)cc2OC[C@@H](C)N(Cc2cccnc2)C[C@H]1C returned IDE exosite inh -0.67.
Cc1ccccc1S(=O)(=O)N1CCCCN2[C@H](CO)[C@H](c3ccc(-c4cncnc4)cc3)[C@H]2C1 was read as IDE exosite inh 5.4.
CN1C(=O)c2cc(NC(=O)Nc3ccccc3Cl)ccc2OC[C@@H]2O[C@H](CC(=O)O)CC[C@H]21 was read as IDE exosite inh -0.65.
CCCNC(=O)N[C@H]1C=C[C@H](CC(=O)N2CCN(C)CC2)O[C@@H]1CO was read as IDE exosite inh 0.25.
Screening OC[C@@H]1[C@@H](c2ccc(/C=C/c3ccccc3)cc2)[C@@H]2CN(Cc3cncnc3)CCCCN12 returned IDE exosite inh -7.9*.
